Our source for the Percent Effect values is ChEMBL document CHEMBL3988442, “University of Dundee, Small-Polar-MMV Screening Library” (2021).

Hit rate of the full screen: of about 67,000 compounds, about 300 (0.45%) showed an effect of 50% or more. What follows is part of a selection rich in strong results, with near analogues and random picks from the rest.

This assay deals with Polyketide synthase Pks13 (Mycobacterium tuberculosis (strain ATCC 25618 / H37Rv)) (UniProt I6X8D2). Kind of assay: Mycobacterium tuberculosis Polyketide synthase 13 Thioesterase (PKS13). Type of assay: functional. Also noted: scale not given: in the data most compounds retested in dose-response had high values. The conditions noted are these: 30 µM.
Chain of Polyketide synthase Pks13 (Mycobacterium tuberculosis (strain ATCC 25618 / H37Rv)) (I6X8D2 whole entry): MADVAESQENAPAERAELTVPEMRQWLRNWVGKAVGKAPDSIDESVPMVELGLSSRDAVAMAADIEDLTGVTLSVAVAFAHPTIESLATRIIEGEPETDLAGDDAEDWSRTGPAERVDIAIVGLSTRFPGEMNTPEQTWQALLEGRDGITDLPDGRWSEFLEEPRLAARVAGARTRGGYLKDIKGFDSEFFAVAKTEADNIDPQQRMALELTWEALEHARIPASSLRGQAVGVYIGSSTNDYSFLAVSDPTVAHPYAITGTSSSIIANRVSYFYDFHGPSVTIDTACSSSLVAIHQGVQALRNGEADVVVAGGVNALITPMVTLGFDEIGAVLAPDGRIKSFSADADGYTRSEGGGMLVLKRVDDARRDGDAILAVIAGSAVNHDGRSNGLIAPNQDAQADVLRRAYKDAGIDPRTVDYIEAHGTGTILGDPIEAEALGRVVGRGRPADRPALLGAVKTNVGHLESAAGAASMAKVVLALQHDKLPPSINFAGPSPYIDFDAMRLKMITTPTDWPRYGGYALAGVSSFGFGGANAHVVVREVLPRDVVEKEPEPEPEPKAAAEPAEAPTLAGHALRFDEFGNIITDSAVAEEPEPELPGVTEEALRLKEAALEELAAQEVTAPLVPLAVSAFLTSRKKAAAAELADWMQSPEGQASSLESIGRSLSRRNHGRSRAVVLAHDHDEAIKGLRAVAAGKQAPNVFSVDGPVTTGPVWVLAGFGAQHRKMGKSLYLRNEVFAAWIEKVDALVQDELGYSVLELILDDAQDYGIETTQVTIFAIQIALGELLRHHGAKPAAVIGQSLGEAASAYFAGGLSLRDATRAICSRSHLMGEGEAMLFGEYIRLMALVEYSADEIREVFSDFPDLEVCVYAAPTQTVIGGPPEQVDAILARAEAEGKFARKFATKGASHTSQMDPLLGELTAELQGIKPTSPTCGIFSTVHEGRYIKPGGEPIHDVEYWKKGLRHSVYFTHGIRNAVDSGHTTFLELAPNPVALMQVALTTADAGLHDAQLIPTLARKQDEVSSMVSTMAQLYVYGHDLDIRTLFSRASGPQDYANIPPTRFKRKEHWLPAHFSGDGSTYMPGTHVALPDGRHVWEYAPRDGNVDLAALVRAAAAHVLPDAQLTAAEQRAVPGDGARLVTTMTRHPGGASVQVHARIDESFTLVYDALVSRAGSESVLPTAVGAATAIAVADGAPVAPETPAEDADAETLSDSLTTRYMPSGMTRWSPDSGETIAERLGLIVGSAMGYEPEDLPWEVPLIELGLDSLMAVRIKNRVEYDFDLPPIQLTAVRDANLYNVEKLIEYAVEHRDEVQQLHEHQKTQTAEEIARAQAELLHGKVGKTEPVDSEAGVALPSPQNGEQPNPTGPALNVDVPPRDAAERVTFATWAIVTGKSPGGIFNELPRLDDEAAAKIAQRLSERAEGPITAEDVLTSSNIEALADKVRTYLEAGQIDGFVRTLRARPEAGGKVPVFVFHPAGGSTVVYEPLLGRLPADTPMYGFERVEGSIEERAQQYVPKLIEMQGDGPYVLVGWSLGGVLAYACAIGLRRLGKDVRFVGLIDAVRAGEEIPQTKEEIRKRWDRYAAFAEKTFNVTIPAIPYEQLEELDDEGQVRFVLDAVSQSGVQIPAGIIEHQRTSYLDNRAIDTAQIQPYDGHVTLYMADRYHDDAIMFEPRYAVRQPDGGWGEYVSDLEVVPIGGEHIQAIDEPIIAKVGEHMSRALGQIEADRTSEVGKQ
Turning to `O=C(c1cc(F)cc(F)c1)N1C[C@H]2CNC[C@H]2C1`, the Percent Effect stood at -29.4%.
Then `O=C(C1CC1)N1CCc2ccccc2C12CCNCC2`, with 61.6%; and `O=c1c(NCCCO)c(N2CCN(c3ccccc3)CC2)c1=O`, with 4.71%; and `Cc1ccoc1C(=O)N1C[C@@H]2[C@@H](C1)OCC(=O)N2Cc1cccnc1`, with -9.46%.
For the compound `CCc1ccc(NC(=O)N2C[C@H]3C[C@H](C(=O)N4CCCC4)[C@@H](C2)O3)cc1`, the Percent Effect is -33.7%.
Next, `O=C(c1ccco1)N1CCO[C@@H]2CN(c3ccccn3)CC[C@@H]2C1`: 52.6%.
On to `CCC1=N[C@@]2(CC[C@@H]3CN(S(=O)(=O)CC)C[C@@H]32)C(=O)N1CCOC`, for which the Percent Effect was -31.3%.
Next, `CCC1(C)Cc2ccccc2-c2nc(NCCO)nc(O)c21` (stereo not drawn): 55.8%; `CCOc1cc(C)ccc1NS(=O)(=O)c1cc(C)c(C(=O)O)s1`: -26.3%.
Then `Cn1ccc(C(=O)NCc2ccc(CN3CCCCC3)cc2)cc1=O`, with 4.22%; and `CCc1n[nH]c(C2CN(C(=O)c3ncoc3CC)CCO2)n1` (stereo not drawn), with -48.2%.
`CCN(Cc1ccccc1)C(=O)c1cc(C2CCCN2C)ccn1` (stereo not drawn): the Percent Effect was determined as -15.7%.
Turning to `CC(C)CN1C[C@@H]2C(=O)N(C)C3(CCN(C(=O)C(C)C)CC3)[C@@H]2C1`, the Percent Effect is -25.7%.
For `CCCN1CCN(Cc2cccc(OC(C)C)c2)[C@H]2CS(=O)(=O)C[C@H]21`, the Percent Effect is -8.54%.
Then `CC(C)OCc1ncn2c1CN(Cc1ccc(F)cc1)CCC2`, with -26.5%; and `CCCN1CCCC1c1nc(Cc2ccc(F)cc2)no1` (stereo not drawn), with -12.9%.
Then `Cc1ccccc1CN1CCN(c2ncnc3c2NC(=O)CN3)CC1`, with -5.54%; and `CCC(O)CN1CCN(C(=O)c2ccc(N(C)C)nn2)CC1` (stereo not drawn), with 5.36%.
Next, `CC(Nc1cnn(C)c(=O)c1Cl)c1ccc(F)c(F)c1` (stereo not drawn): 78.5%.
With `CCOC(=O)N1CCc2ccccc2C12CCNCC2`, the Percent Effect was 5.43%.
Then `Cc1csc2ncc(-c3ccnc(N4CCC[C@@H]4CO)n3)c(=O)n12`, with 27.3%; and `O=C(O)c1csc(S(=O)(=O)Nc2cccc(OC(F)F)c2)c1`, with 24.7%; and `Cc1cc(C(=O)NCc2cc(C)oc2C)no1`, with 59.4%.
Then `c1ccc(CCCN2CC[C@H](c3nnc(-c4cccnc4)o3)C2)cc1`, with -20%.
Next, `CS(=O)(=O)NCc1cc(-c2cc(F)cc(F)c2)nc(N2CCCC2)n1`: 22.1%; `COc1cc2nc(NCc3ccc(C)nc3)nc(N)c2cc1OC`: -17.5%.
On to `Cc1cccc(N2CC[C@@H]3CN(C(=O)c4ccco4)CCO[C@@H]3C2)n1`, for which the Percent Effect was determined as -34.3%.
Then `CCOc1ccc(NS(=O)(=O)c2cc(C)c(C(=O)O)s2)cc1F`, with -32.1%; and `COCC(=O)N1C[C@H]2CNC[C@@]2(C(=O)NCc2cccc3[nH]ccc23)C1`, with -18.7%.
Then `CC(C)N1Cc2cccc(NCC(=O)N(C)C3CCCCC3)c2C1`, with 81.9%; and `O=C(Cc1cccc(F)c1)N1CCN2C[C@H](Oc3cncnc3)C[C@H]2C1`, with -1.46%; and `O=C(Cc1cccc(F)c1)N1CCc2ncnc(NC3CCC3)c2CC1`, with -11.9%.
Take `O=C1CC[C@H]2[C@H](CCN2c2ccccn2)N1CC1CCOCC1`: the Percent Effect is -8.5%.
Then `CNC(=O)c1cc2c(nc1NCC(C)C)CCN(CC1CC1)CC2`, with 51.6%.
Then `CC(C)CCC(=O)NC(C)c1nnc2n1CCCCC2` (stereo not drawn), with -2.75%; and `CC(=O)N1C[C@@H](c2ccsc2)[C@@H]2CN(Cc3ccccc3Cl)CC[C@@H]21`, with 9.76%.
Turning to `O=C(C1CC(F)(F)C1)N1C[C@@H]2CN(Cc3ccoc3)CCO[C@@H]2C1`, the Percent Effect is -7.81%.
Next, `Cc1cc2nc(SCC(=O)N3CCCC3)n(C)c(=O)c2[nH]1`: -2.84%; `COCCN1C[C@@H]2CCCO[C@@H]2[C@H](N(C)Cc2ccco2)C1`: -24.6%; `Cc1ccc(C(=O)N2CCN(c3ncnc4nc(N)ccc34)CC2)cc1`: -11.7%.
Regarding `Cc1nn(C)c(C)c1-c1cc(-c2cc(CC(=O)O)cs2)nc(N)c1C#N`, the Percent Effect is 47.9%.
Next, `CC(C)(C)Nc1nc(-c2cccnc2)c(-c2ccnc(NCCO)n2)s1`: 121%.
Then `Cc1cnc(N2CCC3(CCN(CC4CCCC4)C3=O)CC2)nc1`, with -3.7%; and `O=C(O)C1c2nc[nH]c2CCN1Cc1cc(-c2ccccc2)no1` (stereo not drawn), with -11.2%; and `Cc1ccc(S(=O)(=O)N2CC[C@H]3CO[C@H](CN(C)C)[C@H]3C2)cc1`, with -8.17%.
Next, `CC(C)Nc1nc2c(cc1C(=O)N(C)C)CCNCC2`: 0.822%; `COCc1ccc(CNc2cncc(-n3cccn3)n2)cc1`: 52.2%.
Consider `N[C@@H]1c2ccccc2C2(CCN(C(=O)c3ccccc3O)CC2)[C@H]1O`, for which the Percent Effect was found to be 1.94%.
Then `COCCN1C[C@H]2CC[C@@H]1CN(CC(=O)Nc1ccn(C)n1)C2`, with -11.6%; and `Cc1cccc(CN2CC[C@H]3[C@H]2CCN3C(=O)c2cnn(C)c2)n1`, with 3.27%; and `c1cc(CN2CC[C@H]3CO[C@H](CN4CCOCC4)[C@H]3C2)cs1`, with -3.35%.
Then `O=C(Nc1cnc(N2CCOCC2)nc1)c1ccc(C(F)(F)F)cc1`, with 106%.
For the compound `CN(Cc1ccccn1)C1CCC[C@@H]2CN(CC3CC3)C[C@H]12` (stereo partly drawn), the Percent Effect was -21.9%.
Next, `Cc1ccc(S(=O)(=O)n2ccn(C(=O)CC(C)C)c2=O)cc1`: 10.8%; `CCOCC1CN(C(=O)c2cccn2C)Cc2cnn(CC3CC3)c21` (stereo not drawn): -11.3%; `Cc1ccc(N2C[C@H]3CCC[C@@H](CN(C)C)[C@H]3C2)nn1`: -24.5%.
Then `CS(=O)(=O)N[C@@H]1CN(Cc2ccccc2)C[C@@H]2CCCO[C@@H]21`, with -27.1%; and `COc1ccccc1-c1ccnc2nc(N3CCCCC3)[nH]c(=O)c12`, with 71.7%.
Then `Cc1ccc(-c2noc(CC[C@@H]3CCCN4CCCC[C@H]34)n2)nn1`, with -24.6%; and `CC1CCN(S(=O)(=O)c2cccn(CC(=O)NC3CCCC3)c2=O)CC1`, with 3.17%; and `O=C1CC[C@H]2CN(Cc3cccc(F)c3)CC[C@H]2N1CCc1c[nH]cn1`, with -22.1%.
For `C/C(NC(=O)c1ccccn1)=C1\C(=O)C[C@@H]2[C@H]1C2(C)C`, the Percent Effect was 37.5%.
Then `Cc1cccc(OC2CCN(c3nccnc3C#N)CC2)n1`, with 85.3%; and `CCCNCc1cc2c(C)cc(C)cc2n2c(=O)n(C)nc12`, with 33.4%.
In the case of `CN(C)C(=O)[C@]12CCCN(CC3CC3)C[C@H]1CN(c1ccccn1)C2`, the Percent Effect is -21.7%.
Take `O=C(NCc1ccco1)[C@H]1C[C@H]2OCC[C@H]2N(C(=O)c2ccnnc2)C1`: the Percent Effect is -21.2%.
Next, `CCc1nc(Cn2c(=O)c3c(C(F)(F)F)cc(C)nc3n2C)no1`: 9.67%; `NC(=O)C1CCN(C(=O)NCc2ccc3c(c2)OCCO3)CC1`: -21.9%; `CN1CC2(CCCN(Cc3nnc(-c4ccco4)o3)CC2)OC1=O` (stereo not drawn): 62.4%.
Take `O=C(C1CC1)N1CCN2C[C@@H](CO)[C@H](c3ccccc3)[C@H]2C1`: the Percent Effect was found to be 2.09%.
Turning to `Cc1ccccc1-n1cc(CN(C)C[C@@H]2CCCN3CCCC[C@H]23)cn1`, the Percent Effect is -16.8%.
Then `O=C(c1ccc(-n2cc(Br)cn2)cc1)N1CCN(c2cnccn2)CC1`, with 81.5%.
Next, `Cc1cnn(CC(C)NCC(=O)NCCc2cccs2)c1` (stereo not drawn): -15.2%; `Cc1ccc(-c2cc(C(=O)NCCCc3csc(N)n3)[nH]n2)o1`: -10.8%.
For `N#Cc1cccc(N2CCC3(CC2)Nc2ccccc2NC3=O)n1`, the Percent Effect turned out to be -22.8%.
Then `COCCN1CCc2cc(C(=O)NCC3CC3)c(NC(C)C)nc2CC1`, with 68.2%; and `Cn1cc(C2CCCN2C(=O)Cn2c(=O)oc3ccccc32)cn1` (stereo not drawn), with -24.9%.
Next, `CN1C(=O)C[C@@H]2[C@@H]1CCN2C(=O)c1ccc[nH]1`: -5.06%; `Cc1ccc(Cl)cc1NC(=O)C1CC(=O)N(Cc2ccccn2)C1` (stereo not drawn): -5.88%.
Then `CCC(=O)N1CCN(Cc2cnc(C)nc2)[C@H]2CS(=O)(=O)C[C@H]21`, with -6.93%; and `CC(C)Nc1nc2c(cc1C(=O)NCC1CC1)CCNCC2`, with 51.7%; and `O=C1NC(c2ccccc2)=N[C@@]12CC[C@@H]1CN(Cc3nccs3)C[C@@H]12`, with 23.9%.
As for `CC(NC(=O)N1CCC(CC(N)=O)CC1)c1csc2ccccc12` (stereo not drawn), the Percent Effect was found to be -11.9%.
Next, `COc1cc(N2C[C@@H]3COC[C@]3(COCc3cccc(C)n3)C2)ncn1`: -18.9%; `O=C(c1ccco1)N1CCO[C@@H]2CN(c3ncc(F)cn3)CC[C@@H]2C1`: -32.7%.
Then `Cc1cccc(CN2CCN(C(=O)N(C)C)[C@@H]3CS(=O)(=O)C[C@@H]32)n1`, with -6.96%; and `Cc1cc(C)n(-c2cncc(NCCNC(=O)C3CCCC3)n2)n1`, with 40.3%; and `CC1(c2[nH]ncc2C(N)=O)CCN(c2ncccn2)CC1`, with -9.79%.
Next, `O=C1O[C@@H]2CN(c3ccccn3)C[C@@H]2N1CCCc1ccc(F)cc1`: -15.8%; `N#Cc1c(N2CCN(CC3CCOC3)CC2)nc2ccccn12` (stereo not drawn): 5.84%.
As to `Cc1noc(CNc2ccc(CC(=O)N3CCSCC3)cc2)n1`, the Percent Effect amounted to 70.3%.
Next, `O=C(N[C@@H]1CN(Cc2ccccc2)C[C@@H]2CCCO[C@@H]21)C1CC1`: -12.9%.
With `CC(C)N1CCCC(c2cc(C(F)(F)F)nc3nccn23)C1` (stereo not drawn), the Percent Effect was 24.5%.
Regarding `O=C1[C@@H]2CCN(Cc3ccoc3)C[C@@H]2OCCN1c1cccnc1`, the Percent Effect is -7.12%.
Then `COc1ccc2[nH]cc(-c3ccnc(NC4CCCC4)n3)c2c1`, with 18.6%.
Then `CN(C)CC(=O)N1Cc2nc(C(=O)NCc3ccccc3)oc2C1`, with 72.3%; and `CC(C)C(=O)N1C[C@H]2CCCN[C@H]2C1`, with -32.8%.
Then `COc1ccccc1N1CCC(CNS(=O)(=O)c2c(C)nn(C)c2C)C1` (stereo not drawn), with 0.665%; and `O=C(COCc1ccccc1Cl)N1CCN(c2ccc(Br)cn2)CC1`, with 63.1%.
On to `COCCn1c2c(ccc1=O)CCN(Cc1ccoc1)CC2`, for which the Percent Effect is 19%.
Then `COC[C@H]1CC[C@H]2[C@H](CCN2S(=O)(=O)c2ccccc2)O1`, with 4.33%; and `Cn1cc(CN2C[C@H]3CCC[C@@H](CNc4nccn4C)[C@H]3C2)cn1`, with -23.6%.
On to `O=C(CC[C@@H]1CCCN2CCCC[C@H]12)NCCc1nc(O)cc(O)n1`, for which the Percent Effect was -3.34%.
Then `Clc1cccc(-c2noc(CCN3CCN(c4ccncc4)CC3)n2)c1`, with -57.2%; and `CN1C[C@@H]2CN(C(=O)C3CC=CC3)C[C@@H]2C1=O`, with -9.96%; and `Cc1ncc2c(n1)CN(Cc1nc3ccccc3o1)CC2`, with -1.34%.
Turning to `COCCN1C(=O)[C@H]2CC[C@@H]1CN(c1ncccn1)C2`, the Percent Effect is 1.06%.
Then `O=C(O)C1c2nc[nH]c2CCN1Cc1ccc(-c2ccccc2)s1` (stereo not drawn), with -9.34%.
